GLP-1R inv ag: qHTS of GLP-1 Receptor Inverse Agonists (Inhibition Mode). Potency, µM (top dose mostly 38.3 µM), usual class: inhibitors. 1.6% of 410,000 active. HEK293 GLP-1R CRE-luciferase, luminescence, 24 h; GLP-1R form is constitutively active; further: nearly all actives have a fitted effect of over 55% in size
Target sequence (P43220 whole entry, looked up): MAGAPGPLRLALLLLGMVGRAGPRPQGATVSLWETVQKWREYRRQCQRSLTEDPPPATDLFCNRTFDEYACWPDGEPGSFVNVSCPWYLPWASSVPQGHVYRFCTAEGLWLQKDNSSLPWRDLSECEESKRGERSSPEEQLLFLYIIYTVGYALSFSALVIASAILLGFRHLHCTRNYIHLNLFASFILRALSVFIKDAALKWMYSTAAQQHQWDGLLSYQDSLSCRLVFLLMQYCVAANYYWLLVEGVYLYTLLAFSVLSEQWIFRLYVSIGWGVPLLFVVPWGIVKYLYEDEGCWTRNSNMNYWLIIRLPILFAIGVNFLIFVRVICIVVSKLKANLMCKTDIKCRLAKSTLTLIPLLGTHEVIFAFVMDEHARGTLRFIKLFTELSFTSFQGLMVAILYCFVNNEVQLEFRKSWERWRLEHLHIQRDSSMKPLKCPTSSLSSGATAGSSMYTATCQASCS
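Stable HEK293 clone (constitutively active GLP-1R + cAMP-response luciferase); 200 cells/uL plated, 12 h pre-culture, compound 24 hr, 37 deg C/5% CO2; detection reagent 12 min RT; luminescence.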
GLP1R ag: qHTS of GLP-1 Receptor Agonists | AID 624172, 2012 | Potency, µM (highest dose often 45.6 µM), hits mostly activators | HEK293 GLP-1R CRE-luciferase, luminescence, 4-6 h; cells express a hypersensitive GLP-1R form | 0.007% of 380,000 active
D3 antag: qHTS of D3 Dopamine Receptor Antagonist: qHTS. D(3) dopamine receptor (Homo sapiens), P35462. D3R cells, DiscoveRx beta-arrestin luminescence, antagonist mode; hits give low values. max response, negative = inhibition, %. 2.5% of 360,000 active. AID 652054, 2013; in the data active means max response below about -50%; inconclusive means no clear call, values can overlap the other calls
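Cells expressing the human receptor were seeded at 1500 cells/well, incubated overnight at 37 degrees C in 5% CO2, then exposed to library compounds with dopamine controls for 90 minutes at 37 degrees C before luminescent detection.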
DRD3 agonist: qHTS of D3 Dopamine Receptor Agonist: qHTS. max activation, %. 0.58% of 410,000 active. D(3) dopamine receptor (Homo sapiens), P35462. AID 652048, 2013. D3R DiscoveRx beta-arrestin cells, luminescence, 90 min; in the data active means max activation above about 30%
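Cells at 1500/well, incubated overnight, then treated with pinned compounds (dopamine as control) for 90 min at 37 degrees C. DiscoveRx reagent added for 30 - 60 minutes at room temperature; luminescence read.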
Each line names hits and unclear results; the compound was inactive in the other large screens. A selection: hits, their analogues and other compounds. The true share with any hit is near 4.3%. Unless noted, the call rests on the fitted dose curve; in most records, active means well fitted curve in the direction sought with a large enough effect; inconclusive means small, poorly fitted or top-dose-only effect, or another doubt; inactive means no such curve, though single readings can be large; an effect the other way counts as inactive or inconclusive.

O=C(Cc1cccc2ccccc12)NC(NC(=S)Nc1ccccc1Cl)C(Cl)(Cl)Cl (stereo not given)	GLP-1R inv ag 4.5µM
Cc1ccc(Cl)cc1N1CCN(C(=O)Cn2ncc3c([nH]c4ccccc43)c2=O)CC1	none (no result: GLP1R ag, D3 antag)
CCOC(=O)CCC(=O)OC1C(OC2C(C)C(OC3CC(C)(OC)C(O)C(C)O3)C(C)C(=O)OC(CC)C(C)(O)C(O)C(C)C(=O)C(C)CC2(C)O)OC(C)CC1N(C)C (stereo not given)	none (no result: GLP-1R inv ag, D3 antag, DRD3 agonist)
CCS(=O)(=O)c1ccc2oc(SCC(=O)NCCC3=CCCCC3)nc2c1	D3 antag -51
O=C1c2cccc(O)c2C(=O)c2c(O)cccc21	none (no result: GLP-1R inv ag, D3 antag)
CC(C)(C)c1ccc(C(=O)NC(=S)Nc2nc3c(s2)CCCC3)cc1	GLP-1R inv ag inconclusive
O=C(O[C@H]1CN2CCC1CC2)N1CCc2ccccc2[C@@H]1c1ccccc1	none (no result: GLP-1R inv ag, D3 antag)
C=CCc1ccccc1OCC(O)CN1CCN(c2ccc(OC)cc2)CC1 (stereo not given)	D3 antag -82
O=C(NCCCN1CCCCC1)C1CCN(S(=O)(=O)N2CCC3(CC2)OCCO3)CC1	none
O=C(Cn1cc(SCc2cccc(Cl)c2)c2ccccc21)N1CCCCCC1	GLP-1R inv ag inconclusive (no result: GLP1R ag, D3 antag)
COc1cccc(N=Cc2ccc(O)cc2O)c1	DRD3 agonist 34
Cc1cc(Br)cn2c(Cc3cccc(F)c3)c(-c3ccc(F)cc3)nc12	GLP-1R inv ag inconclusive
CCc1cccc(NC(=O)c2ccc(NC(=O)N3CCSc4ncccc43)cc2)c1	none (no result: GLP1R ag, D3 antag)
CCCNC(=O)C1(C)CCCN(Cc2ccccc2Cl)C1 (stereo not given)	none
Cc1cccc2nc(-c3ccco3)c(Nc3ccc4c(c3)OCO4)n12	GLP-1R inv ag 8.91µM
CC(C)(C)c1ccc(C(=O)N2CCCC2c2cccs2)cc1 (stereo not given)	GLP-1R inv ag 11µM
CC1=CC(C)(C)Nc2ccc(Cc3ccc4c(c3)C(C)=CC(C)(C)N4)cc21	GLP-1R inv ag 2.82µM
C=CCc1cc(Cl)ccc1OCCOCCNCCOC	GLP-1R inv ag inconclusive
O=C(CSc1nnc(C2CC2)n1C1CC1)c1ccc(Br)s1	D3 antag -65
O=C(Cn1cc(COc2ccc(Br)cc2[N+](=O)[O-])nn1)c1ccc(O)cc1	D3 antag -59
O=[N+]([O-])c1cc(CN2CCOCC2)c2cccnc2c1O	none
O=CN1N=C(c2ccccc2)CC1c1ccc(Cl)cc1 (stereo not given)	GLP-1R inv ag inconclusive, D3 antag inconclusive
COc1ccccc1/C=C/C1(C(=O)NC2CCCC2)CC(=O)N1c1ccc(C)cc1 (stereo not given)	GLP-1R inv ag inconclusive
CCCNS(=O)(=O)c1cccc(C(=O)OCc2cc(=O)oc3cc(OC)ccc23)c1	none
CCOc1ccccc1NC(=O)C(C)N(c1ccccc1)S(C)(=O)=O (stereo not given)	DRD3 agonist 37 (no result: D3 antag)
CCN(CC)c1nc(N)c2c(N)nc3c(c2c1C#N)CC(c1ccccc1)O3 (stereo not given)	none
CC1=C(/C=C/C(C)=C/C=C/C(C)=C/C=C/C=C(C)/C=C/C=C(C)/C=C/C2=C(C)C[C@@H](O)CC2(C)C)C(C)(C)C[C@H](O)C1	none (no result: GLP-1R inv ag, GLP1R ag, D3 antag)
Cc1ccc(C(=O)Nc2ccc3c(c2)N(C)C(=O)c2ccccc2S3)cc1F	GLP-1R inv ag 1.78µM (no result: GLP1R ag, D3 antag)
Oc1c(C=Nc2cccnc2)sc2ccccc12	D3 antag -65
Cc1ccc(C)c(N2CCN(C(=O)CCS(=O)(=O)c3cc4c(cc3Cl)NC(=O)CO4)CC2)c1	none (no result: D3 antag)
COc1ccc(N(C(=O)c2ccc(Cl)cc2)S(=O)(=O)c2ccc(C)cc2)cc1	GLP-1R inv ag inconclusive (no result: GLP1R ag, D3 antag)
COc1ccccc1C(=O)Nc1ccc(OCc2cc(=O)n3ccsc3n2)cc1	none (no result: D3 antag)
COc1ccc(NC(=O)c2sc3nc[nH]c(=O)c3c2C)cc1OC	none (no result: D3 antag)
O=C(CCCN1C(=O)/C(=C\c2cccs2)SC1=S)Nc1ccc(C(=O)O)cc1	none
CC(C)CCn1nnnc1CN1CCN(c2ccc(F)cc2)CC1	D3 antag inconclusive
CN(Cc1ccccc1)c1ccc(-c2nc(-c3ccncc3)no2)cc1[N+](=O)[O-]	GLP-1R inv ag inconclusive, DRD3 agonist 57.3 (no result: GLP1R ag, D3 antag)
C[C@@H]1CN([C@@H](C)CO)C(=O)Cc2cc(NC(=O)Nc3cccc4ccccc34)ccc2O[C@@H]1CN(C)Cc1ccc(C(F)(F)F)cc1	GLP-1R inv ag inconclusive, D3 antag -61.0
N/C(=N\OC(=O)CC1CCCCC1)c1cccnc1	D3 antag -151
O=C(O)c1cccc(N2C(=O)c3cc([N+](=O)[O-])cc4cc([N+](=O)[O-])cc(c34)C2=O)c1	GLP-1R inv ag inconclusive, D3 antag -58
CCCNC(=O)C1(C)CCCN(Cc2ccccc2-c2ccccc2)C1 (stereo not given)	none
CCn1c(SCC(=O)N2CCN(c3ccccc3)CC2)nnc1-c1c[nH]c2ccccc12	GLP-1R inv ag 4µM
CC(C)c1ccccc1NC(=O)COC(=O)c1c2c(nc3ccccc13)CCN(Cc1ccccc1)C2	GLP-1R inv ag 10µM
CCn1c(SCC(=O)N2CCc3ccccc32)nnc1-c1c[nH]c2ccccc12	GLP-1R inv ag inconclusive
COc1cc(C2C=C(C34CC5CC(CC(C5)C3)C4)NC(=S)N2)cc(OC)c1OC (stereo not given)	GLP-1R inv ag inconclusive, D3 antag -82
Fc1ccc2[nH]c3c(c2c1)CN(C(=S)NCc1ccccc1)CC3	GLP-1R inv ag 5.01µM
CCc1ccccc1NC(=S)NC1CC2CCCC(C1)N2Cc1cccs1 (stereo not given)	GLP-1R inv ag inconclusive, D3 antag -75.9
CCOc1ccc(C(=O)Cc2ccc3oc(C(=O)O)cc3c2)c(O)c1	D3 antag -62
CC1Cn2c(C(=O)NCCc3ccc(Cl)cc3)cc3cccc(c32)S1 (stereo not given)	GLP-1R inv ag inconclusive (no result: GLP1R ag, D3 antag)
O=C(COc1ccc(Cl)cc1)OCc1cc(=O)n2nc(-c3cccs3)sc2n1	none (no result: GLP1R ag, D3 antag)
CC1Cn2c(C(=O)NCc3ccccc3Cl)cc3cccc(c32)S1 (stereo not given)	GLP-1R inv ag 11.2µM (no result: GLP1R ag, D3 antag)
Oc1c(C=Nc2ccccc2)sc2ccccc12	none
Nc1nonc1-c1noc(-c2ccccc2)n1	D3 antag -63
C[C@H](O)[C@@H]1CN2CCc3c([nH]c4ccccc34)[C@@H]2C[C@@H]1N(C)C(=O)Nc1cccc2ccccc12	D3 antag -58.0
CCOCCc1nn2c(=O)cc(COC(=O)COc3ccccc3Cl)nc2s1	none (no result: GLP1R ag, D3 antag)
C#C[C@]1(O)CC[C@H]2[C@@H]3CCc4cc(OC5CCCC5)ccc4[C@H]3CC[C@@]21C	none
COc1cn(CC(=O)Nc2ccc(C)cc2)c(CN2CCCCC2)cc1=O	none (no result: GLP1R ag, D3 antag)
CCC(Oc1ccccc1)C(=O)N[C@@H]1C(=O)N2[C@@H]1SC(C)(C)[C@@H]2C(=O)O (stereo not given in full)	none (no result: GLP-1R inv ag, GLP1R ag, D3 antag)
